# Measurements reported in the supplement of paper PMC9433436.
# ± gives the standard deviation of the averaged measurements. In all, about 4,100 sequences were measured (“relative kcat/Km (krel) vs genomic leader AAAGAU”: median about 1.7, highest 2% from about 6.5 on). Shown is part of a subset that was picked to be rich in the highest values.
# Target: T1, E. coli RNase P holoenzyme (M1 P RNA + rnpA protein) (UniProt P0A7Y8)
# T1 sequence: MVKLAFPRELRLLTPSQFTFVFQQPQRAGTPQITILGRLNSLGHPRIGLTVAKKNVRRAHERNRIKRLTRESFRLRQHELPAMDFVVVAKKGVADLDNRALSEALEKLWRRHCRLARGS
# Test: relative kcat/Km (krel) vs genomic leader AAAGAU (relative (reference leader = 1)); higher = faster RNase P cleavage
# Experimental: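 HTS-Kin: a pool of ptRNA-Met (21C construct) with all 4096 combinations of 5' leader nucleotides N(-6) to N(-1) was processed in vitro by E. coli RNase P (P RNA + rnpA/C5 protein) under multiple-turnover conditions at 37 C, pH 8, 17.5 mM MgCl2. Residual substrate was Illumina-sequenced at several fractions reacted, and relative kcat/Km (krel) was computed by internal competition kinetics, calibrated to the genomic leader (AAAGAU = 1). The listed hexamer is the varied N(-6)..N(-1) leader (DNA letters), and it sits between a fixed 5' stem-loop flank (GCAUGCACGAAAGUGCGUGCUAUGAA) and the mature tRNA-Met starting GGCUACGUAGCUCAGUUGG. Two technical replicates are averaged.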
# [1] = fraction of substrate reacted: ~9-10% (9.79% repeat 1, 9.1% repeat 2)
# [2] = fraction of substrate reacted: ~13-16% (15.68% repeat 1, 13.17% repeat 2)
# [3] = fraction of substrate reacted: ~26-29% (28.66% repeat 1, 26.4% repeat 2)
Sequence,relative kcat/Km [1],relative kcat/Km [2],relative kcat/Km [3]
CTGAAG,–,–,2.05 ± 0.18
TTAGTG,–,–,0.934 ± 0.09
TCGTAC,4.21 ± 1.1,5.11 ± 1.9,7.91 ± 3.5
GTTCAT,3.32 ± 0.77,4.43 ± 0.92,6.51 ± 3
CGCCGT,0.516 ± 0.5,–,1.06 ± 0.75
GATTAC,2.65 ± 0.6,4.2 ± 0.47,6.1 ± 2.1
GAGCAA,1.98 ± 0.29,2.27 ± 0.026,2.57 ± 0.78
TGTTTA,2.78 ± 0.84,3.23 ± 0.41,4.92 ± 2
GCCATC,2.88 ± 0.72,3.43 ± 1.3,4.62 ± 1.3
ATTACA,2.55 ± 1.5,2.08 ± 0.14,2.94 ± 1.2
AGGGGG,–,–,1.11 ± 1
TAAACA,1.85 ± 0.81,1.35 ± 0.24,1.75 ± 0.52
GACTTA,3.03 ± 0.62,4.15 ± 0.96,5.78 ± 2.2
GTGTAC,1.78 ± 0.16,2.012 ± 0.0038,3.45 ± 1
GCCAAT,3.15 ± 0.068,2.75 ± 1.7,4.52 ± 2.3
ACAACT,–,–,1.07 ± 0.15
TGTTCC,2.41 ± 1.7,3.08 ± 0.79,3.89 ± 1.1
TTCCGC,4.23 ± 1.3,5.35 ± 0.93,8.49 ± 3.5
TCCATG,–,1.42 ± 0.26,3.46 ± 0.3
ATACGT,0.722 ± 0.057,1.92 ± 1.6,–
GTCTAA,4.58 ± 0.43,7.55 ± 1.7,10.1 ± 4.8
TTAACT,1.58 ± 0.78,1.54 ± 0.2,2.03 ± 0.47
GCCGAA,3.56 ± 1.2,4.16 ± 0.78,6.35 ± 2.4
ACTGGC,–,–,1.69 ± 1.6
TTTTAA,4.32 ± 1.7,4.88 ± 0.61,6.68 ± 2.5

Sequence,relative kcat/Km [1],relative kcat/Km [2],relative kcat/Km [3]
GGATAA,1.77 ± 0.4,2.37 ± 0.4,2.82 ± 1.2
CTTAGC,2.96 ± 1.3,3.29 ± 1.3,3.62 ± 0.95
ATATAC,3.5 ± 2.1,3.99 ± 0.01,6.02 ± 2.1
TCCCAT,4.48 ± 2.4,5.74 ± 1,8.73 ± 3.7
CCCAAC,2.26 ± 0.55,2.15 ± 0.29,3.75 ± 1.1
GTCCCC,2.87 ± 2.5,4.17 ± 0.82,5.29 ± 1.4
GTCTCG,2.29 ± 1.9,2.35 ± 0.054,4.3 ± 1.1
AACAAG,–,1.32 ± 0.57,3.26 ± 0.69
TACAGC,3.82 ± 2,4.94 ± 0.45,6.84 ± 2.6
TTCTAA,5.69 ± 2.2,7.17 ± 1.2,10.6 ± 4.1
CCATAA,3.55 ± 1.6,2.67 ± 0.37,3.58 ± 0.78
CAGAGG,–,–,0.599 ± 0.16
GGCACC,1.52 ± 1.3,1.01 ± 0.24,2.04 ± 0.18
GTCCCT,2.62 ± 0.56,3.61 ± 0.74,5.58 ± 2.5
CACCGC,2.34 ± 0.56,3.87 ± 1.6,5.89 ± 2.7
AACTCC,3 ± 2.2,3.3 ± 0.49,4.38 ± 1.3
ATTTGC,3.17 ± 0.9,3.69 ± 0.87,5.35 ± 1.6
GGCATC,1.73 ± 0.36,2.09 ± 0.48,2.42 ± 0.71
TTAGAA,2.72 ± 1.5,2.61 ± 0.03,3.57 ± 1.4
TACCAT,3.78 ± 1.5,5.08 ± 1.6,7.73 ± 3.6
ACCCGA,3.55 ± 0.39,4.06 ± 0.66,5.44 ± 1.5
TCATAC,4.3 ± 0.51,5.72 ± 0.91,7.38 ± 3
GACGAA,3.75 ± 1.5,6.07 ± 1.1,8.11 ± 2.6
CTGCCT,2.67 ± 0.64,1.47 ± 0.29,1.91 ± 0.022
GGTAGG,–,–,1.74 ± 0.56

Sequence,relative kcat/Km [1],relative kcat/Km [2],relative kcat/Km [3]
TCCAAA,3.88 ± 1.2,5.16 ± 0.76,7.85 ± 2.9
CGTTTA,2.35 ± 0.28,3.11 ± 0.48,4.14 ± 1.4
GTAGCC,1.99 ± 0.12,1.48 ± 0.66,2.13 ± 0.51
CTCAAG,2.69 ± 2,2.93 ± 1.3,4.67 ± 1.1
GACGTA,2.41 ± 1.4,2.86 ± 0.42,3.54 ± 1.3
GTGCAC,1.19 ± 0.29,1.29 ± 0.18,1.98 ± 0.6
TTCATC,4.42 ± 1.8,5.94 ± 0.79,8.86 ± 3.8
CTCGAC,5.18 ± 1.3,6.72 ± 2.8,9.16 ± 4.6
TCCTAA,5.1 ± 1.9,6.12 ± 0.94,9.11 ± 3.3
TAAAGG,–,–,0.833 ± 0.34
ACCATA,2.8 ± 1.8,2.2 ± 0.51,3.64 ± 0.82
CTACGT,0.396 ± 0.012,0.978 ± 0.12,1.13 ± 1.1
CGCTAC,3.79 ± 0.67,4.78 ± 2.6,6.76 ± 2.8
GGTTGG,–,–,1.05 ± 0.77
GTCTAG,3.54 ± 2.5,3.25 ± 0.17,5.81 ± 1.6
TTCACT,4.07 ± 1.2,5.27 ± 1.4,7.57 ± 3.1
TGTTAA,4.01 ± 0.87,5.39 ± 1.7,7.94 ± 3.5
ATCGCG,2.62 ± 1.1,1.7 ± 0.89,3.07 ± 0.91
CCTTAC,3.84 ± 2.1,4.83 ± 0.16,5.67 ± 1.9
TTGAGC,1.16 ± 0.28,1.24 ± 0.71,1.47 ± 0.22
CCCTAC,4.32 ± 1.6,5.08 ± 2.3,7.32 ± 3.6
TGCGAG,–,0.318 ± 0.22,1.39 ± 0.28
TACATC,3.03 ± 0.57,4.44 ± 0.76,6.8 ± 2.7
CAGATT,1.72 ± 0.68,2 ± 0.1,2.79 ± 0.81
GGACAA,0.879 ± 0.43,1.34 ± 0.47,2.59 ± 0.96

Sequence,relative kcat/Km [1],relative kcat/Km [2],relative kcat/Km [3]
TCCCGC,4.31 ± 2.6,5.2 ± 0.32,7.32 ± 3.2
GCTAGA,1.329 ± 0.007,1.71 ± 0.21,2.45 ± 0.62
ATCGCA,3.36 ± 1,4.58 ± 0.2,6.35 ± 2.8
ACAGTT,1.6 ± 1.2,1.27 ± 0.62,1.3 ± 0.82
GTCCAG,2.58 ± 1,2.9 ± 0.5,5.48 ± 2
GATACC,–,1.49 ± 0.64,1.67 ± 0.033
TATCAT,4.22 ± 1.9,5.02 ± 0.57,7.37 ± 3.5
CGATAT,3.51 ± 0.4,5.17 ± 2.6,6.68 ± 3
TTCTCG,2.16 ± 1.3,2.86 ± 0.45,4.91 ± 1.5
GAACAG,–,0.667 ± 0.64,1.66 ± 0.19
AACACT,1.88 ± 1.1,2.41 ± 0.39,3.76 ± 0.87
GTCATA,4.4 ± 2,4.91 ± 0.65,7.54 ± 3
GCTCGC,1.28 ± 1.3,1.58 ± 0.13,1.96 ± 0.049
CCTTCA,1.71 ± 1.4,1.18 ± 0.065,1.84 ± 0.056
GGCTAA,2.12 ± 0.85,2.32 ± 0.78,3.19 ± 0.8
CTAGAC,1.95 ± 0.33,3.27 ± 0.96,4.19 ± 2.1
TCGCAT,2.12 ± 0.11,3.11 ± 0.57,5.13 ± 2.3
TTCGTA,3.36 ± 1.3,4.26 ± 0.22,6.35 ± 2.4
GAATAT,2.99 ± 0.33,4.3 ± 0.79,6.29 ± 3.4
GGCCAC,0.682 ± 0.091,1.39 ± 0.35,2.65 ± 0.59
AATTAC,3.5 ± 1.7,3.97 ± 0.31,5.32 ± 1.9
TCGTCC,3.8 ± 0.41,5.03 ± 1.6,6.93 ± 3.5
TGTCAG,–,1.4 ± 0.17,3.3 ± 0.62
GTTTAT,3.69 ± 0.5,5.18 ± 1.8,8 ± 3.7
